D1 antagonist: Antagonist of Human D 1 Dopamine Receptor: qHTS | actives 3.2% (n = 360,000) | activity change, negative = inhibition, % at 10 µM | AID 504652, 2011 | HEK293 TREx D1 cells, calcium flux, dopamine EC80; hits give low values; in the data active = activity change below about -30%; also: % is scaled to controls: 0 for no effect and ±100 for the full control effect
Target sequence (P21728 whole entry, looked up): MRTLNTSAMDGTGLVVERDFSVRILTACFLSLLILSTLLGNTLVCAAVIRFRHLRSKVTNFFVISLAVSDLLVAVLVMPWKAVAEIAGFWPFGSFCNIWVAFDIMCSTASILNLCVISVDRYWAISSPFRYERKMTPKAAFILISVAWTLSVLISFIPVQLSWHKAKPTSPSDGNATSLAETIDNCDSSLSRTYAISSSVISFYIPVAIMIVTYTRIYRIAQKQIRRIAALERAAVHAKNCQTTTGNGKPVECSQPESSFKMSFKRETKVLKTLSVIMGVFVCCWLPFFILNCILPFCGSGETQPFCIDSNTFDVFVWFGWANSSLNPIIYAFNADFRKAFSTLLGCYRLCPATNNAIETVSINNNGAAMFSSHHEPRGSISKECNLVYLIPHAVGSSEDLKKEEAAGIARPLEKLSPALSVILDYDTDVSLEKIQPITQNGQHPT
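Tetracycline-induced HEK293 Trex D1 cells, force-coupled to calcium, dye-loaded; compounds added and read 180 s, then EC80 dopamine added and calcium flux tracked kinetically another 180 s.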
D1 potentiator: Potentiators of Human D1 Dopamine Receptor: qHTS | D(1A) dopamine receptor (Homo sapiens), P21728 | HEK293 TREx D1 cells, calcium flux, dopamine EC20 potentiation | potentiation, % at 10 µM | actives 0.036% (n = 360,000) | AID 504651, 2011; in the data active = potentiation above about 30%; also: 0% is about no effect
TRHR ag: qHTS for Small Molecule Agonists and Allosteric Enhancers of Human TRH Receptor: Primary Screen for Agonists | TRHR cells, calcium flux fluo-8, FDSS agonist mode | activation, % at 2 µM | actives 0.18% (n = 360,000); also: 0% is about no effect
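In this calcium-flux screen, cells bearing human TRHR are dye-loaded with fluo-8, baselined for 10 cycles, then exposed to library compounds; positive kinetic calcium responses during the agonist phase mark hits, with TRH as control.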
TRHR PAM: qHTS for Small Molecule Agonists and Allosteric Enhancers of Human TRH Receptor: Primary Screen for Enhancers; Thyrotropin-releasing hormone receptor (Homo sapiens), P34981; TRHR cells, fluo-8 calcium fluorescence, EC20 TRH enhancement; enhancement, % at 2 µM; actives 0.66% (n = 360,000); in the data active = enhancement above about 30%; also: 0% is about no effect
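TRHR-expressing cells loaded with fluo-8 calcium dye were read kinetically (ex 480/em 530) during compound addition, then stimulated with an EC20 of TRH (10 nM final). Enhancement of the Gq-mediated intracellular calcium response was scored.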
D1 agonist: Allosteric Agonists of the Human D1 Dopamine Receptor: qHTS. D(1A) dopamine receptor (Homo sapiens), P21728. HEK293 T-REx D1 cells, calcium flux, agonist mode. activation, % at 2 µM. actives 1% (n = 360,000). AID 504660, 2011; also: 0% is about no effect
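Tetracycline-induced HEK293 TREx D1 cells, force-coupled to calcium signalling, were dye-loaded with a no-wash calcium kit. Compound was pin-added after a 10 s baseline. Fluorescence was read kinetically at 1 cycle/s for 180 s, with calcium rises flagged as agonism.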
* = called active by the depositor; ! = a repeat was not active. In the library only some 4.6% were active in any assay of this set; here they are far more common. Rule as the data show it, unless noted: active = activation above about 30%; inactive = the rest.

For N#C/C(=N\Nc1ccccc1)C(N)=S the results were D1 antagonist -27, D1 potentiator -7, TRHR ag 2, TRHR PAM -4 and D1 agonist 19.
For CCc1ccc(S(=O)(=O)c2cn(CC)c3cc(N4CCCCC4)c(F)cc3c2=O)cc1 the results were D1 antagonist 8, D1 potentiator 0, TRHR ag 0, TRHR PAM 19 and D1 agonist 4.
CCOC(=O)c1cnc(Nc2nc3ccccc3o2)nc1CN1CCN(C)CC1 was read as D1 antagonist -56*, D1 potentiator -1, TRHR ag 0, TRHR PAM 3 and D1 agonist 0.
CCC1CCCCN1CCCNC(=O)c1[nH]c2ccccc2c1Sc1ccc(Cl)cc1 (stereo unspecified) was read as D1 antagonist 17, D1 potentiator 0, TRHR ag 0, TRHR PAM -1 and D1 agonist 4.
`C/C(=N/NC(N)=S)c1cc2ccc(O)cc2oc1=O` gave D1 antagonist 6, D1 potentiator -5, TRHR ag 4, TRHR PAM 2 and D1 agonist 6.
Screening Cc1ccc(C)c2[nH]c(=O)c(CN(CC3CCCO3)C(=S)NCc3ccco3)cc12 (stereo unspecified) returned D1 antagonist -4, D1 potentiator -2, TRHR ag 0, TRHR PAM 9 and D1 agonist 1.
Screening CCc1nn(CC(=O)NCCc2ccc(Cl)cc2)c(=O)c2cc3c(OC)cccc3n12 returned D1 antagonist 13, D1 potentiator -3, TRHR ag 0, TRHR PAM 4 and D1 agonist 0.
Screening Cc1ccc(C(=O)NCC(=O)OCc2c(F)cccc2Cl)cc1 returned D1 antagonist 4, D1 potentiator -3, TRHR ag 0, TRHR PAM 10 and D1 agonist 4.
Cc1ccccc1CNS(=O)(=O)c1ccc2c(c1)OCCO2 was read as D1 antagonist -32*, D1 potentiator -10, TRHR ag 0, TRHR PAM 11 and D1 agonist 20.
Cc1ccc(OCC(=O)Nc2ccc(N3CCCC3)cc2)cc1C was read as D1 antagonist 8, D1 potentiator -10, TRHR ag 0, TRHR PAM 2 and D1 agonist 0.
For Cc1cc(C(=O)Cn2nnc3ccccc3c2=O)c(C)n1Cc1cccs1 the results were D1 antagonist 5, D1 potentiator -6, TRHR ag -1, TRHR PAM 32* and D1 agonist 5.
`O=C(Nc1ccc(N2CCC(N3CCCCC3)CC2)c(C(=O)O)c1)c1ccccc1` gave D1 antagonist 27, D1 potentiator 3, TRHR ag 0, TRHR PAM -2 and D1 agonist 2.
`O=C1S/C(=C/c2ccc(N3CCOCC3)o2)C(=O)N1Cc1ccc(F)cc1` gave D1 antagonist -4, D1 potentiator -5, TRHR ag 35*, TRHR PAM -6 and D1 agonist 83*.
`Cc1nc(C(=O)N/N=C/c2[nH]ncc2Br)cs1` gave D1 antagonist 9, D1 potentiator -1, TRHR ag 0, TRHR PAM 3 and D1 agonist 1.
Screening COc1cccc(CNCc2cc(OC)cc(OC)c2)c1 returned D1 antagonist -12, D1 potentiator -8, TRHR ag 0, TRHR PAM 4 and D1 agonist 10.
For COc1ccc(CCNC(=O)CCCCn2c(=O)c3ccccc3n(CC(=O)Nc3ccccc3C)c2=O)cc1OC the results were D1 antagonist 7, D1 potentiator 1, TRHR ag -1, TRHR PAM -2 and D1 agonist -1.
Screening Cc1nnc(NCc2ccccc2)c2c1nnn2Cc1ccccc1Cl returned D1 antagonist -2, D1 potentiator 2, TRHR ag 0, TRHR PAM -1 and D1 agonist 1.
`CCN(CC)CCNC(=O)c1ccc(NC(=O)c2ccc(COc3ccccc3)cc2)cc1` gave D1 antagonist 3, D1 potentiator -7, TRHR ag -1, TRHR PAM 1 and D1 agonist 3.
`Cc1ccc(C(C)C)c(OCCSc2nc(-c3ccccc3F)nc3cc(=O)[nH]n23)c1` gave D1 antagonist -12, D1 potentiator -6, TRHR ag -1, TRHR PAM -15 and D1 agonist 38*.
CCc1ccccc1NC(=O)c1sc(-n2nc(C)c(Cc3ccccc3)c2C)nc1C was read as D1 antagonist -3, D1 potentiator 1, TRHR ag 1, TRHR PAM 4 and D1 agonist 9.
For COc1ccc(S(=O)Cc2ccc(C(=O)N3CCN(c4cccc(C)c4C)CC3)o2)cc1 (stereo unspecified) the results were D1 antagonist -42*!, D1 potentiator 1, TRHR ag 0, TRHR PAM -7 and D1 agonist 11.
Screening O=C(NCc1ccncc1)c1ccc(Br)o1 returned D1 antagonist -10, D1 potentiator -2, TRHR ag 1, TRHR PAM 8 and D1 agonist 3.
`COc1ccc(Nc2cc(C(=O)NCCCN(C)Cc3ccccc3)c3ccccc3n2)cc1` gave D1 antagonist -46*, D1 potentiator -4, TRHR ag 4, TRHR PAM 4 and D1 agonist 43*.
Screening N#CCCn1c(=O)n(CCC#N)c2ccccc21 returned D1 antagonist -38*, D1 potentiator -8, TRHR ag 0, TRHR PAM -6 and D1 agonist 1.
Screening CC(C)(C)c1cc(C(F)(F)F)nc(SCCCNC(=O)c2ccco2)n1 returned D1 antagonist -38*, D1 potentiator -3, TRHR ag 0, TRHR PAM 14 and D1 agonist 19.
COc1cc(C(=O)NCCOc2ccccc2)c(Br)c(OC)c1OC was read as D1 antagonist 0, D1 potentiator -6, TRHR ag -1, TRHR PAM 1 and D1 agonist 0.
For CC(C)CNc1cc(NC2CCCCC2)c2c3c(onc13)-c1ccccc1C2=O the results were D1 antagonist -5, D1 potentiator 3, TRHR ag 0, TRHR PAM -1 and D1 agonist 1.
`CCS(=O)(=O)N1CCC(C(=O)NCc2ccc(F)cc2Cl)CC1` gave D1 antagonist 2, D1 potentiator -4, TRHR ag 0, TRHR PAM 0 and D1 agonist 2.
